High-throughput results (PubChem BioAssay)
Shown are actives, neighbours in structure and some others; about 6.4% of the full set was active somewhere.
RORgamma inh = ROR gamma (mouse) transcription inhibition. Potency, µM (doses to about 53.6 µM), actives largely listed as inhibitors. Drosophila S2 Gal4-RORgamma UAS-luciferase reporter, 20 h. 310,000 tested, 5.4% active; further: nearly all actives have a fitted effect of over 60% in size
Target sequence (P51450 whole entry, looked up, the tested form may be a part): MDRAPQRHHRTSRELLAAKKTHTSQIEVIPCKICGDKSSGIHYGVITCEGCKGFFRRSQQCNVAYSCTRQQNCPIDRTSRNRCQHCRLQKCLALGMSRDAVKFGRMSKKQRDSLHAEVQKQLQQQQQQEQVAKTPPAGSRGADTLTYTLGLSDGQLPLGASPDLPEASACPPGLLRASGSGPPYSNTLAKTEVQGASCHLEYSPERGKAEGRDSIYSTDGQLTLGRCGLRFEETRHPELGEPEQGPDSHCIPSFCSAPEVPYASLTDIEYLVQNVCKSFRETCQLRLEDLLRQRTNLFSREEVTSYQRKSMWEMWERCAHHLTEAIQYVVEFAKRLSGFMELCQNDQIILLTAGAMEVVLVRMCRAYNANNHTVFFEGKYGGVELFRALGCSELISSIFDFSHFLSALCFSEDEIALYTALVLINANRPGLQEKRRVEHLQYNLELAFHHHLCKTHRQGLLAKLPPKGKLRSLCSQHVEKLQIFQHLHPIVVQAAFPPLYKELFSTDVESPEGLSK
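Drosophila S2 cells stably expressing Gal4-DBD/mouse RORγ fusion under metallothionein promoter plus UAS-luciferase; compound 1 h, then 700 uM CuSO4 induction for 20 h at ambient temperature; inhibition read as reduced luminescence.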
VP16 counter = Gal4-VP16 reporter inhibition counter-screen. Potency, µM (titrated, usually from 53.6 µM), actives largely listed as inhibitors. 310,000 tested, 3.5% active. Drosophila S2 Gal4-VP16 UAS-luciferase, luminescence, 20 h;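 further: Gal4-VP16 expression switched on by copper sulfate through the metallothionein promoter; nearly all actives have a fitted effect of over 50% in size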
KinaseGlo FLuc = counter-screen: inhibitors of Kinase-Glo firefly luciferase | Q27757 | Kinase-Glo luciferase, ATP luminescence, 8 min | Potency, µM (series often up to 38.3 µM), actives largely listed as inhibitors | 200,000 tested, 0.28% active; further: nearly all actives have a fitted effect of over 60% in size
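Light output from Kinase-Glo luciferase with luciferin and 10 uM ATP in 50 mM imidazole pH 7.2, KCl, MgCl2, Tween 20, BSA; compound pin-delivered, 8-min ambient incubation, then luminescence read.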
A number is an active result; i = inactive; ? = inconclusive; nt = not tested or not shown; [ ] = another dose, or the depositor's remark. The call rests on the fitted dose curve; in most records, active means well fitted curve in the direction sought with a large enough effect; inconclusive means small, poorly fitted or top-dose-only effect, or another doubt; inactive means no such curve, though single readings can be large; an effect the other way counts as inactive or inconclusive.

SMILES | RORgamma inh | VP16 counter | KinaseGlo FLuc
Cc1cc(NC(=O)C2CCCCC2)n(-c2nc3ccccc3[nH]2)n1 | 1.6µM | 1.4µM | i
O=c1cc(-c2cc(O)c(O)c([C@@H]3O[C@H](CO)[C@@H](O)[C@H](O)[C@H]3O)c2)oc2cc(O[C@@H]3O[C@H](CO)[C@@H](O)[C@H](O)[C@H]3O)cc(O)c12 | i | i | nt
O=S(=O)(C[C@H](O)C(Cl)(Cl)Cl)NNc1ccccc1 | nt | nt | i[7.66 µM]
COc1ccc(CNC(=O)C(c2ccco2)N(C(=O)c2snc(C(N)=O)c2N)c2ccccc2OC)cc1 (stereo not given) | i | i | nt
COc1ccc(C(=O)NCCN2CCOCC2)c(OC)c1 | i | i | i
CC(C)CC(/C(O)=C(\C#N)c1nc2ccccc2[nH]1)N1C(=O)c2ccccc2C1=O (stereo not given) | 7.9µM | 20µM | i
Clc1ccccc1/C=C/C=N/Nc1nc(N2CCOCC2)nc(N2CCOCC2)n1 | i | i | i
CCn1cc(C(=O)N2CCCC2)c(=O)c2cc(S(=O)(=O)N3CCOCC3)ccc21 | 4.5µM | i | i
CC(C)NC(=S)N/N=C/c1ccc(C(C)(C)C)cc1 | 0.5µM | 2.2µM | i
COC(=O)Cn1c(O)c(N=NC(=O)CNC(=O)c2ccncc2)c2ccccc21 | i | i | nt
Clc1ccc(OCCN2CCN(c3ncnc4sccc34)CC2)cc1 | ? | 0.63µM | i
COc1ccc(-c2nnc(-c3ccc(F)cc3)o2)cc1 | i | i | nt
O=C(N/N=C/c1cc2ccccc2[nH]1)c1ccccc1Cl | i | i | nt
COc1ccc(C2CC(C)(c3ccc(OC)cc3OC)Nc3ccccc3N2)c(OC)c1 (stereo not given) | i | i | i
S=C(NCc1ccc(Cl)cc1)Nc1ccc(Cl)cc1Cl | 11µM | 11µM | i
COc1ccc(CN2CCNC(=O)C2CC(=O)N(C)Cc2nccn2C)cc1OC (stereo not given) | i | i | nt
Cc1cccc2[nH]c3c(N4CCC5(CC4)OCCO5)ncnc3c12 | 11µM | 5µM | i
Cc1ccc(Sc2ccc([N+](=O)[O-])cc2[N+](=O)[O-])nc1 | i | ? | i
Cc1nc(C)c(C(=O)NNC(=O)c2ccc(Br)cc2)s1 | i | i | i
CC(c1ccccc1)n1c(-c2cccs2)nc2c(c(=O)c3ccccc3n2C)c1=O (stereo not given) | i | i | nt
CCCCN(C)S(=O)(=O)c1ccc(C(=O)Nc2nnc(-c3cccs3)o2)cc1 | 0.32µM | 0.89µM | i
CC(=O)C1=C(C)Nc2ncnn2C1c1ccccc1 (stereo not given) | i | i | nt
O=C(NCc1ccncc1)Nc1ccc(Cl)cc1Cl | i | i | i
c1ccc(CN2CCC3(CC2)Nc2ccccc2S3)cc1 | i | i | nt
O=c1c(C=NCCCO)c(-c2ccccc2)[nH]n1-c1nc2ccccc2s1 | ? | i | i
SMILES | RORgamma inh | VP16 counter | KinaseGlo FLuc
C=CCNC(=S)N/N=C/c1ccc(C(F)(F)F)cc1 | 0.708µM | 2.82µM | i
C[C@@H]1CC[C@]2(C(=O)O)CC[C@]3(C)C(=CCC4[C@@]5(C)C[C@@H](O)[C@H](O)[C@@](C)(CO)C5[C@H](O)C[C@]43C)C2[C@H]1C (stereo not given in full) | ? | ? | i
C=CCn1cc(/C=N/NC(=O)COc2cccc3cccnc23)c2ccccc21 | i | i | i
O=C(NCCc1ccccc1)C1CCN(C(=O)c2ccc(F)cc2)CC1 | i | i | nt
O=[N+]([O-])c1ccc(/C=N/n2c(CO)nc3ccccc32)s1 | i | i | i
CCCC(=O)NC(=S)Nc1nc(-c2ccc(OC)cc2)cs1 | 8.91µM | i | i
Cc1c(Cl)cccc1NC(=S)NC1CCN(Cc2ccccc2)CC1 | 10µM | i | i
COc1ccc(-c2cnnc(N/N=C/c3ccc(C)o3)n2)cc1 | 5.01µM | i | i
Clc1ccc(-c2nc(C3CCCCC3)no2)cc1 | ? | i | i
CCOC(=O)c1ccc(NC(=S)N2CCN(CCNC3=CC(=O)CC(C)(C)C3)CC2)cc1 | i | i | i
Cc1ccc(C=Nc2ccccc2C(N)=O)o1 | ? | 20µM | ?
C=C/C(C)=C/CC1C(=C)CCC2C(C)(C(=O)O)CCCC12C (stereo not given) | i | i | nt
COc1cccc(-c2cc(C(=O)N3CCN(c4ncccn4)CC3)c3ccccc3n2)c1 | ? | i | i
Cc1cccc(OCC(=O)Nc2ccc3c(c2)nc2n3CCOC2)c1 | i | i | nt
O=c1c(-c2cc(F)cc(F)c2)nc2cncnc2n1-c1ccccc1 | i | i | nt
CC(=O)Nc1ccc(S(=O)(=O)NCCCc2ccccc2)cc1 | i[1.91 µM] | i | nt
Cc1ccc(S(=O)(=O)Nc2c(Cl)c(Cl)c(O)c3ccccc23)cc1 | 18µM | ? | nt
CCCc1cc(=O)n2[nH]cc(-c3ccc(Cl)cc3)c2n1 | 4.5µM | 3.2µM | nt
C=CCNC(=S)NNc1nc2sc3c(c2c(=O)[nH]1)CC(C)(C)OC3 | 5.6µM | 10µM | nt
CCN(CC(=O)Nc1ccc(NC(C)=O)cc1)C(=O)C1COc2ccccc2O1 (stereo not given) | i | i | nt
C=CCc1ccc(OCC(O)CN2CCc3ccccc3C2)c(OC)c1 (stereo not given) | i | i | nt
CCOC(=O)c1c(NC(=S)Nc2cccnc2)sc(C)c1C | 13µM | ? | i
CCCc1cc(=O)oc2cc(C)cc(OCC(=O)Nc3ccc(S(N)(=O)=O)cc3)c12 | i | i | nt
COc1ccc(C2=N[C@@H](C(C)C)CO2)cc1 | i | i | i
COc1ccc(-c2ccc(C)cc2)cc1C1C2C=CCC(C)C2C(=O)N1Cc1ccccc1 (stereo not given) | i | i | nt
SMILES | RORgamma inh | VP16 counter | KinaseGlo FLuc
CCOc1cc(NC(=O)c2cccs2)c(OCC)cc1NC(=O)c1ccco1 | i | i | i
CN1CCN(c2ncc3nc(-c4ccccc4)c(=O)n(Cc4ccc(F)cc4)c3n2)CC1 | i | i | i
CSc1nnc(C2CCN(CC(=O)Nc3ccccc3N3CCOCC3)CC2)n1C(C)C | i | i | nt
O=C(COC(=O)Cc1ccc(Br)cc1)NCc1ccc(F)cc1 | i | i | i
COc1cc(/C=N/c2oc(C)c(C)c2C#N)cc(Br)c1O | i | i | nt
CCCCc1nc2c(c3c1C[C@H](C)OC3)CN(S(=O)(=O)c1ccccc1C(=O)OC)CC2 | nt | nt | i[7.66 µM]
COc1ccc(C(=O)CC(=O)C(=O)Nc2ccccc2C(F)(F)F)cc1 | 6.31µM | 7.08µM | nt
Cc1cccc(CSc2cccc3cccnc23)c1 | 4.5µM | 7.9µM | i
Fc1ccc2[nH]c3c(N4CCc5ccccc5C4)ncnc3c2c1 | 11.2µM | 3.16µM | nt
Cc1cc2nc(C3CCN(C(=S)NCCCOC(C)C)CC3)[nH]c2cc1C | i | i | i
O=C(NC(=S)NC(=O)c1ccccc1F)c1ccccc1F | ? | 5.62µM | i
COc1cccc(-c2c(C(=O)N/N=C/c3ccsc3)nnn2-c2nonc2N)c1 | i | ? | nt
COc1cccc(/C=N/n2c(-c3cc(C)[nH]n3)n[nH]c2=S)c1O | ? | i | nt
O=C(Nc1ccccc1F)C1CCN(C(=O)NCc2ccccc2)CC1 | i | i | nt
CCNC(=S)N/N=C/c1cn(Cc2ccccc2F)c2ccccc12 | i | i | i
CCOC(=O)Cc1c(C)nc2cc(-c3ccc(Cl)cc3)[nH]n2c1=O | i | i | i
Fc1cccc(NC(=S)NCCc2ccccc2)c1 | 3.2µM | ? | i
O=C(O)c1ccccc1SCc1cn2ccccc2n1 | i | i | i
COc1cc(NC(=O)CCCNC(=O)c2ccc(Cl)cc2)cc(OC)c1OC | i | i | nt
C/C(=N\NC(=O)c1cc(C)oc1C)c1ccc2c(c1)OCO2 | i | i | i
CCCCOc1ccccc1C(=O)NNC(=S)NC(=O)c1ccccc1[N+](=O)[O-] | 14µM | ? | nt
CCOC(=O)C1C(c2ccc(C(=O)O)cc2)NC(=O)NC1(O)C(F)(F)F (stereo not given) | i | i | nt
CCN(CC)Cc1ccc(NC(=O)c2sc3cc(Cl)ccc3c2Cl)cc1 | i | i | nt
CCOc1ccc(NC(=O)CC2S/C(=N/N=C3CCCCCC3)NC2=O)cc1 (stereo not given) | 20µM | 11µM | nt
